Rows were chosen to be rich in hits. Some 18% of all compounds tested hit in one or more screens of this group.
TDP1 cell CPT = DT40-hTDP1 cell growth loss with CPT; AID 686979; Potency, µM (highest dose often 46.2 µM), without a hit: top-dose activity change, negative = growth inhibition, usual class: inhibitors; actives 12% (n = 420,000); chicken DT40 Tdp1-/-;hTDP1 cells + 20 nM CPT, ATP luminescence, 48 h; note: nearly all actives have a fitted effect of over 55% in size
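Chicken DT40 Tdp1-/- cells stably complemented with human TDP1 were seeded at 400 cells/well in medium containing 20 nM camptothecin, exposed to pin-transferred compounds, and grown at 37 °C for at least 48 hr. Viability was read as ATP luminescence.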
TDP1 block = blocks human tyrosyl-DNA phosphodiesterase 1; recombinant TDP1, AlphaScreen DNA substrate cleavage; Potency, µM (titrated, usually from 130 µM), inactives show at the top dose activity change, negative = inhibition, actives largely listed as inhibitors; actives 0.28% (n = 350,000); AID 485290; note: nearly all actives have a fitted effect of over 40% in size
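AlphaScreen read-out: signal falls as enzyme removes the 3' tyrosine-FITC from a 5'-biotinylated DNA oligo (15 nM, 5 min, RT). Enzyme was E. coli-made recombinant Tdp1 at 1 nM, exposed to compound for 15 min beforehand; beads 10 ug/ml, 10 min.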
TDP1 cell noCPT = qHTS for Inhibitors of human tyrosyl-DNA phosphodiesterase 1 (TDP1): qHTS in cells in absence of CPT | DT40 Tdp1-/- hTDP1 cells, no CPT, ATP luminescence, 48 h | Potency, µM (highest dose often 46.2 µM), without a hit: at the highest dose activity change, negative = growth inhibition, hits mostly inhibitors | actives 15% (n = 420,000) | AID 686978, 2013; note: nearly all actives have a fitted effect of over 55% in size
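DT40 Tdp1-/-;hTDP1 cells, no CPT (DMSO vehicle only), 400 cells/well; compounds pin-transferred; ≥48 hr, 37 °C; CellTiter-Glo 30 min RT dark, luminescence read.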
GCN5L2 inh = GCN5L2 (KAT2A) acetyltransferase inhibition | Q92830 | GCN5L2 HAT assay, ThioGlo1 CoA-SH fluorescence | Potency, µM (doses to about 58.9 µM), without a hit: at the top dose activity change, negative = inhibition, actives largely listed as inhibitors | actives 0.21% (n = 390,000) | AID 504327
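Fluorescence readout, Ex340nm/Em540nm: ThioGlo1 (50uM final) reacts with free CoA thiol released as 20nM GCN5L2 acetylates H3(1-25) peptide (75uM) using acetyl-CoA (70uM). Compound and enzyme sat 15 min beforehand; 20 min room-temperature reaction.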
PLK1 PBD block = inhibitors of human PLK1 polo-box domain binding; Plk1 PBD binding of FITC phosphopeptide, fluorescence polarization; Potency, µM, inactives show max response, negative = inhibition, most hits filed as inhibitors; actives 2.8% (n = 360,000); P53350; note: series mostly up to about 57 µM; nearly all actives have a fitted effect of over 65% in size
Target sequence (P53350 whole entry, looked up, the tested form may be a part): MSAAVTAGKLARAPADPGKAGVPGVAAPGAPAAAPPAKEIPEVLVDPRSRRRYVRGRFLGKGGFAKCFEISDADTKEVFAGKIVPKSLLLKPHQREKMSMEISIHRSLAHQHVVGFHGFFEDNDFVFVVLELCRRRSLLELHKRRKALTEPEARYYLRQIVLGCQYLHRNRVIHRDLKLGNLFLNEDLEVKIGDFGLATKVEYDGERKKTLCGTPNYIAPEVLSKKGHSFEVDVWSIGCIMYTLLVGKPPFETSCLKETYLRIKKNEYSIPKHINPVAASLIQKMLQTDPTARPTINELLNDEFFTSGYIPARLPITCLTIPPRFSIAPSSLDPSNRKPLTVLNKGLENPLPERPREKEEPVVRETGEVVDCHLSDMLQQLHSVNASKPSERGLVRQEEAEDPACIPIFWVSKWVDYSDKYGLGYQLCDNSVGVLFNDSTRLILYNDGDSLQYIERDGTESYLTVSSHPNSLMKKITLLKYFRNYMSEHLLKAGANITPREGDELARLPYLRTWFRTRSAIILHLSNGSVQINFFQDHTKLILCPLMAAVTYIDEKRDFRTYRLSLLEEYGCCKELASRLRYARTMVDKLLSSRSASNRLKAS
VDR inhibitor = inhibitors of human vitamin D receptor | Potency, µM, inactives show max response, negative = inhibition, actives largely listed as inhibitors | actives 0.93% (n = 400,000) | P11473 | AID 504847 | VDR-SRC2-3 peptide fluorescence polarization, 2 h
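Signal is fluorescence polarization, reporting how far test compounds block the interaction of VDR with the SRC2-3 coregulator peptide after a 2 h room-temperature incubation.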
Active calls of the source: *; ? = inconclusive; · = not tested or not shown; [ ] = another dose, or the depositor's remark. Calls come from the whole dose curve; as a rule, active = well fitted curve in the direction sought with a large enough effect; inconclusive = small, poorly fitted or top-dose-only effect, or another doubt; inactive = no such curve, though single readings can be large; an effect the other way counts as inactive or inconclusive. % is set by controls: 0 for no effect and ±100 for the full control effect; potency is the fitted concentration of half-maximal effect.

SMILES	TDP1 cell CPT	TDP1 block	TDP1 cell noCPT	GCN5L2 inh	PLK1 PBD block	VDR inhibitor
COc1ccccc1N1CCN(C(=O)Cn2c(=O)nc(-c3ccccc3)c3ccccc32)CC1	?	-1%	15µM*	19%	·	7%
CCCCN(C)CC(O)Cn1cc(/C=C/C(=O)c2ccc(Br)cc2)c2ccccc21 (stereo unspecified)	6.5µM*	-3%	5.2µM*	-10%	·	16%
CC(C)=CCc1c(-c2ccc(O)cc2O)oc2c3c(cc(O)c2c1=O)OC(C)(C)C=C3	21µM*	·	?	·	-13%	-14%
O=[N+]([O-])c1cccc2c(N3CCOCC3)ccnc12	?	0%	15µM*	2%	-1%	19%
COCCN(CCOC)S(=O)(=O)c1ccc(C(=O)Nc2sc3c(c2C(=O)OC)CCN(C)C3)cc1	-13%	10%	?	-6%	·	16%
CCCn1c(SCC(=O)N2c3ccc(F)cc3CCC2C)nnc1-c1ccccn1 (stereo unspecified)	?	4%	21µM*	1%	30µM*	?
OC[C@@H]1CN(CCN2CCOCC2)C[C@H](n2cnc3c(Nc4ccccc4)ncnc32)O1	-3%	·	-8%	·	4%	·
COC(=O)C1=C(C)N(Cc2ccccc2)C(=S)N[C@H]1CCc1ccccc1	·	·	·	-4%	·	·
CCCCCn1c(C)c2c(OCC)cccc(=O)c2c1C	23µM*	9%	?	-12%	5%	-18%
CC(C)(C)CC(C)(C)NC(=O)CSCC(=O)Nc1ccc2ccccc2c1	18µM*	6%	?	-15%	-15%	-10%
CCc1cccc(C)c1NS(=O)(=O)c1ccc(-n2cccn2)cc1	16µM*	3%	26µM*	-16%	·	11%
CC(C)(C)NC(=O)C(c1ccc(-c2ccccc2)cc1)N(C[C@H]1CC[C@@H]([C@@H]2CC[C@H](CO)O2)O1)C(=O)c1ccc(C(C)(C)C)cc1 (stereo partly specified)	?	2%[56.1 µM]	21µM*	-19%	-12%	2%
COC(=O)c1sc2cccc(F)c2c1S(=O)(=O)NCc1ccc(F)cc1	-24%	8%	5%	-11%	·	10%
O=C(NCC(c1cccs1)S(=O)(=O)c1cccs1)c1c(F)cccc1F (stereo unspecified)	?	3%	?	0%	·	4%
COc1ccc(NC(=O)CCCCC(=O)Nc2ccc(OC)cc2)cc1	0%	·	16%	-2%	-10%	9%
O=C(Cn1c(=O)oc2cc(S(=O)(=O)N3CCCCCC3)ccc21)Nc1cccc(C(F)(F)F)c1	8.2µM*	-2%	9.2µM*	-26%	·	1%
c1ccc(C(Cc2nc(-c3ccncc3)no2)c2ccccc2)cc1	18µM*	-5%	?	-1%	-3%	-10%
CN1/C(=C\C(=O)C[n+]2ccc3ccccc3c2)C(C)(C)c2ccccc21	0.65µM*	-3%	0.29µM*	1%	-12%	7%
Fc1ccccc1/C=N/Nc1ncnc2ccccc12	6.5µM*	3%	15µM*	-8%	-1%	13%
Clc1cccc(C=NC=Nc2cccc(Cl)c2)c1	4%	9%[56.1 µM]	-6%	-17%	·	-6%
CCN1C(=O)S/C(=C/c2c(OCc3ccc(C(=O)O)cc3)ccc3ccccc23)C1=O	-28%	5%	?	?	38µM*	?
COc1ccc(NC(=O)C2(C)CCN2Cc2cccc(OC)c2F)cc1OC (stereo unspecified)	23µM*	·	13µM*	·	0%	·
COc1ccc(CN2CCN(C(=O)c3cc(-c4cccnc4)nc4ccc(Cl)cc34)CC2)c(OC)c1OC	?	5%	21µM*	-4%	-7%	-9%
CCC1Sc2ccc(S(=O)(=O)CCC(=O)NCc3ccco3)cc2NC1=O (stereo unspecified)	?	-4%	?	-5%	-12%	-11%
COc1ccc(C)cc1NC(=O)c1c(C)oc2ncn(CC(C)C)c(=O)c12	?	-6%	23µM*	-2%	·	11%
SMILES	TDP1 cell CPT	TDP1 block	TDP1 cell noCPT	GCN5L2 inh	PLK1 PBD block	VDR inhibitor
CC(C)NC(=O)C1(C)CN(S(C)(=O)=O)CC(=O)N1Cc1cccc(C(F)(F)F)c1 (stereo unspecified)	-2%	·	?	·	-12%	·
COc1ccc(Cn2c(SCC(=O)N3CCN(c4ccc(F)cc4)CC3)nc3ccccc32)cc1	21µM*	2%	21µM*	0%	·	9%
COc1ccc(S(=O)(=O)N2CCN(CC(O)COc3ccc(CC#N)cc3)CC2)cc1OC (stereo unspecified)	-1%	13%	-10%	-3%	-1%	7%
NS(=O)(=O)c1ccc(CCNS(=O)(=O)Cc2ccc(Cl)cc2)cc1	5%	·	-27%	-13%	-11%	4%
COc1ccc(CNc2ncc(-c3ccc(Cl)cc3)n2C)c(OC)c1OC	?	·	?	-11%	-2%	2%
O=C(Nc1ccc(OC(F)(F)F)cc1)C(Cc1ccccc1)NS(=O)(=O)c1cccc2nsnc12 (stereo unspecified)	?	-2%	?	2%	·	2%
CCN(CC)S(=O)(=O)c1cc(C(=O)Oc2cccc(-c3cnc4ccccc4n3)c2)ccc1OC	?	3%	21µM*	-4%	-6%	-12%
COc1ccccc1OCC(=O)NNC(=S)NC(=O)c1ccco1	?	13%	18µM*	-3%	-27%	1%
O=c1oc2ccccc2nc1/C=C(O)/C=C\c1ccccc1	15µM*	6%	23µM*	1%	-5%	?
C=C1CCN(C(Cc2ccccc2)C(=O)NC2CCN(Cc3ccccc3)CC2)S(=O)(=O)c2ccccc21 (stereo unspecified)	·	-8%	·	·	·	-21%
CCOc1cccc(C2C=C(c3ccc4c(c3)OCO4)NC(c3ccc(Br)cc3)N2)c1O (stereo unspecified)	?	3%	16µM*	·	·	-21%
COc1cc(C(=O)N(Cc2cc3ccc(C)cc3nc2N(C)C)C2CC2)cc(OC)c1OC	15%[9.04 µM]	·	?	·	·	·
CC(=O)N1c2ccc(S(=O)(=O)N3CCCC(C(=O)N4CCC(C)CC4)C3)cc2CC1C (stereo unspecified)	21µM*	·	16µM*	0%	-12%	-2%
COc1ccc(CNC(=O)c2oc3c(c2C)-c2nn(Cc4ccc(Cl)cc4)cc2CC3)cc1	?	1%	23µM*	-11%	·	6%
COC(=O)c1ccccc1NC(=O)CCn1nc(C)c2c(C)n(-c3ccccc3)nc2c1=O	-26%	0%	-23%	?	·	9%
N#Cc1nc(COc2ccccc2)oc1N1CCC(Cc2ccccc2)CC1	?	11%	?	-7%	-3%	6%
COc1cccc(NC(=O)Nc2ccc3nsnc3c2)c1	?	0%	?	-9%	?	-5%

Source: PubChem BioAssay (National Center for Advancing Translational Sciences (NCATS))
